# Source: PubChem
# A selection: hits, their analogues and other compounds. The true share with any hit is near 10%.
# IMPase inh = qHTS Assay for Identifying the Cell-Membrane Permeable IMPase Inhibitors | Inositol monophosphatase 1 (Rattus norvegicus), P97697 | CHO-M1 cells, IP1 accumulation, HTRF TR-FRET ratio | inhibition (IP1 accumulation), % at 46.1 µM | 120,000 tested, under 10 active | AID 901, 2007; active means well fitted curve in the direction sought with a large enough effect in the signal ratio, not every such curve was filed as active; inconclusive means small, poorly fitted or top-dose-only effect, or a change in a side signal; inactive means no such curve, though single readings can be large or run the other way; the % refers to the signal ratio;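 further: cells stimulated with carbachol in lithium chloride buffer; plate controls were DMSO basal wells for no effect and reference inhibitor wells for full effect; higher means more IMPase inhibition seen as more IP1 and lower FRET ratio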
# Target sequence (P97697 whole entry, looked up): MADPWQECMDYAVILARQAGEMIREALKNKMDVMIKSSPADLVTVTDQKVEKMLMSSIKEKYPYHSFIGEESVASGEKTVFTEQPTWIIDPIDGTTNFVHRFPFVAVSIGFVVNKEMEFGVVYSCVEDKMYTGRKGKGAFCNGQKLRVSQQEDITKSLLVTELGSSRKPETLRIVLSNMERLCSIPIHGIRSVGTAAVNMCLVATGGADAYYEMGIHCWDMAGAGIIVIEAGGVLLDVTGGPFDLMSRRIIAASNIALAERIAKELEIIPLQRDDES
#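 Seeded CHO-M1 cells were dosed with compound at up to 46 uM, stimulated with carbachol for 30 min, then lysed in IP-One detection reagents. Higher IP1 lowers the TR-FRET signal.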
# KinaseGlo FLuc = Counterscreen for Luciferase (Kinase-Glo TM) Inhibition; Luciferin 4-monooxygenase (Photuris pensylvanica), Q27757; Kinase-Glo luciferase, ATP luminescence, 8 min; Potency, µM (doses to about 38.3 µM), for the others: at the top dose activity change, negative = inhibition, hits mostly inhibitors; 200,000 tested, 0.28% active; AID 1379, 2008; active means well fitted inhibition curve with a large enough effect; inconclusive means small, poorly fitted or top-dose-only effect; further: potency means the concentration at half of the fitted maximal effect; nearly all actives have a fitted effect of over 60% in size
#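 Recombinant Kinase-Glo luciferase, 10 uM ATP (linear range), luciferin; imidazole pH 7.2 / KCl / MgCl2 / Tween / BSA buffer; 8 min RT; luminescence.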
# Lamin A splicing = qHTS Assay for Modulators of Lamin A Splicing; 200,000 tested, 0.01% active; HeLa LMNA splicing GFP/RFP minigene ratio, 48 h; AID 1487, 2009; Potency, µM (doses to about 46.1 µM), inactives show at the top dose ratio change, negative = inhibition, hits mostly inhibitors; active means well fitted inhibition curve with a large enough effect in the signal ratio, with a control signal flat, not every such curve was filed as active; inconclusive means small, poorly fitted or top-dose-only effect, or effect the other way, or a change in a side signal; the % refers to the signal ratio; further: potency means the concentration at half of the fitted maximal effect
#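 Read-out is the ratio of GFP to DsRed2 object intensity, acquired by 488 nm laser-scanning cytometry on HeLa lamin A-EGFP minigene reporter cells. Compound incubation 48 hrs at 37 °C in Opti-MEM with 2% FBS; DMSO 0.5% final.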
# ALDH1A1 inh = qHTS Assay for Inhibitors of Aldehyde Dehydrogenase 1 (ALDH1A1) | Purified ALDH1A1, NADH fluorescence, propionaldehyde substrate | Aldehyde dehydrogenase 1A1 (Homo sapiens), P00352 | Potency, µM (series often up to 75.3 µM), without a hit: at the highest dose activity, negative = inhibition, actives largely listed as inhibitors | 220,000 tested, 7.3% active;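 further: potency means the concentration at half of the fitted maximal effect; plate controls were no enzyme wells and a reference inhibitor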
# Target sequence (P00352 whole entry, looked up): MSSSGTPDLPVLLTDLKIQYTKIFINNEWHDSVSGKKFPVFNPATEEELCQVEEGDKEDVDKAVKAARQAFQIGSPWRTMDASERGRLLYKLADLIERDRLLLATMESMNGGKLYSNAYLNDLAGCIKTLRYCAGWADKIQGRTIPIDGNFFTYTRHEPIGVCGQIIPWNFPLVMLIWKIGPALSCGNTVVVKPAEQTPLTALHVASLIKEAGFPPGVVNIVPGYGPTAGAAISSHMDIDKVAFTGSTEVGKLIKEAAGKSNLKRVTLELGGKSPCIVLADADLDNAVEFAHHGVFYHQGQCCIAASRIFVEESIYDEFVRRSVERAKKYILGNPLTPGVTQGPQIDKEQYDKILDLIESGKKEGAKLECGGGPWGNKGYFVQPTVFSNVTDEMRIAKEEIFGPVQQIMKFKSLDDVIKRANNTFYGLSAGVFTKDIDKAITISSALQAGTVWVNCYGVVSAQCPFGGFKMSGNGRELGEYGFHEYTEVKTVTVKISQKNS
# HPGD inh = qHTS Assay for Inhibitors of HPGD (15-Hydroxyprostaglandin Dehydrogenase). 150,000 tested, 4.3% active. Potency, µM, without a hit: at the top dose activity change, negative = inhibition, usual class: inhibitors. purified HPGD, NADH fluorescence kinetic, PGE2 substrate. 15-hydroxyprostaglandin dehydrogenase [NAD(+)] (Homo sapiens), P15428; further: potency means the concentration at half of the fitted maximal effect
#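 NADH formation kinetics: reaction with 30 uM PGE2 and 1 mM NAD+ (final), 20 nM enzyme, Tris-HCl pH 8 with Tween 20, after 15 min compound preincubation at room temperature. Fluorescence change, last versus first of five reads.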
# PNC inhibitor = High Content Assay for Compounds that inhibit the Assembly of the Perinucleolar Compartment; PC3M PTB-GFP, PNC prevalence imaging, 16 h; hits give low values; activity change (PNC), negative = inhibition, % at 10 µM; 140,000 tested, 3.1% active;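 active means readout at or below -70, meaning at least 70% loss of cells showing the perinucleolar compartment, a nuclear body marking cancer cells; inconclusive means readout between -30 and a set limit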;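 further: plate controls were DMSO wells for no effect and camptothecin positive control wells for full effect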
#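 Compounds are pinned in duplicate onto adhered PC3M cells stably expressing GFP-tagged PTB and incubated 16 h at 37 C. Cells are then fixed, nuclei stained with Hoechst, and PNC-positive cells counted.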
# The depositor's hits bear a star; ? = inconclusive; . = no result shown; [ ] = remark or other dose. Unless noted, the call rests on the fitted dose curve; in most records, active means well fitted inhibition curve with a large enough effect (not every such curve was filed as active); inconclusive means small, poorly fitted or top-dose-only effect, or another doubt; inactive means no such curve, though single readings can be large or run the other way. Unless noted, on the % scale 0 is the no-effect control and ±100 the full control effect.
SMILES,IMPase inh,KinaseGlo FLuc,Lamin A splicing,ALDH1A1 inh,HPGD inh,PNC inhibitor
COc1ccc(NCC(=O)Nc2ccc(C#N)cc2)cc1Cl,15,7%,0%,10µM*,-16%,6
CCC(Oc1ccccc1)C(=O)Nc1nnc(S(=O)(=O)N(CC)CC)s1 (centres undefined),.,.,7%[46 µM],.,.,.
CC(Sc1nc(-c2ccccc2)cc(C(F)(F)F)n1)C(=O)NCc1ccco1 (centres undefined),2,-2%,-4%,-9%,-11%,-17
COc1cccc(OC)c1OCCCOc1ccc(C)cc1Br,.,-2%,?,2%,22µM*,80
CC(=O)OC1c2ccccc2C(=O)N1Cc1ccccc1Cl (centres undefined),15,3%,-7%,?,18µM*,-15
Cn1[nH]c(CSc2ccc(Cl)cc2)cc1=O,.,1%,7%[46 µM],1.8µM*,.,.
CCN(CC)C(=O)C1CCCN(c2ccc([N+](=O)[O-])cc2/C=N/NC(=O)c2ccc([N+](=O)[O-])cc2)C1 (centres undefined),-4,3%,4%,?,-7%,38
CCc1cccc(C)c1NC(=S)NCC1CCN(c2ccc(OC)cc2)C1 (centres undefined),.,14%,.,10µM*,.,.
Cc1noc(C)c1C(=O)Nc1sc(C)c(-c2ccccc2)c1C#N,-3,-3%,?,10µM*,-29%,?
COc1ccc(NS(=O)(=O)c2cc(C)ccc2NC(=O)c2cc(C)oc2C)cc1,21,0%,?,7.9µM*,-18%,1
CCc1ccc(NC(=O)CN2C(=O)c3cccc4cccc2c34)cc1,-2,.,.,.,.,.
O=C(c1ccco1)N(CCC(c1ccccc1)c1ccco1)Cc1ccc(F)cc1 (centres undefined),12,0%,?,14µM*,-9%,-14
Cc1ccc(/C([O-])=C(/C(=S)NCCN2CCOCC2)[n+]2ccccc2)cc1[N+](=O)[O-],.,1%,9%[46 µM],22µM*,.,.
CCC(C)NC(=O)Cn1c(=O)n(-c2ccc(C)c(C)c2)c(=O)c2c(C)c(C(=O)N(CC)CC)sc21 (centres undefined),.,.,8%[46 µM],.,.,.
CC(=C1C(=O)c2ccccc2C1=O)N1CCc2ccccc2C1,-9,8%,-2%,8.9µM*,-13%,?
O=C(NCc1cccnc1)/C(=C\c1ccc(-c2ccc(Cl)c(Cl)c2)o1)S(=O)(=O)c1ccccc1,14,5%,?,-3%,?,-81*
CC(=O)c1c(C)nc2ccccn12,4,2%,-7%,4%,-5%,39
Cc1ccc[n+](CC(=O)Nc2nc3ccccc3s2)c1,.,0%,.,14µM*,.,.
CC(C)=CCC/C(C)=C/CO/N=C1/C[C@@H](O)[C@@H](O)[C@@H]2[C@@H]3C(=O)N(C(C)(C)C)C(=O)[C@H]3CC[C@@H]12,.,.,.,0%[13.5 µM],.,.
Cc1cc(S(=O)(=O)N2CCCOC2CNC(=O)C(=O)NCc2ccco2)ccc1F (centres undefined),.,5%,.,10µM*,.,.
C/C(=N\NC(=O)CSc1nc2ccccc2[nH]1)c1ccncc1,.,9%,.,?,.,.
COc1ccc(C(C(=O)Nc2ccc(C(C)C)cc2)N(Cc2ccco2)C(=O)CC2NC(=O)NC2=O)cc1 (centres undefined),.,1%,.,25µM*,.,.
CCC(C)(C)C1CCC(=NNS(=O)(=O)c2ccc(C)c([N+](=O)[O-])c2)CC1 (centres undefined),-3,-2%,-6%,7.9µM*,-3%,?
C=CCOC(=O)C1=C[C@H](C2CC2)[C@@H](CCCO)[C@H](OCC)O1,.,.,.,28µM*,.,.
Cc1c(-c2cccs2)[n+](=O)c2c(n1[O-])CCCC2,5,0%,2%,-4%,-5%,-100*
SMILES,IMPase inh,KinaseGlo FLuc,Lamin A splicing,ALDH1A1 inh,HPGD inh,PNC inhibitor
CN1CCN(NC(=O)CN2C(=O)/C(=C/c3ccccc3Cl)SC2=S)CC1,6,3%,-22%,?,13µM*,-10
N#C/C(=C\c1ccc(O)c(O)c1)C(=O)NCCCc1ccccc1,10,2%,?,?,32µM*,8
O=C1CCCN1CCCNC(=S)Nc1ccc(Nc2ccccc2)cc1,.,0%,.,14µM*,.,.
Cc1ccc(NC(=S)/C(=C(\[O-])c2ccc(C)c([N+](=O)[O-])c2)[n+]2ccccc2)cc1C,3,1%,16%,?,-14%,13
CCOc1ccc(Sc2cc(C(=O)NCCc3ccc(OC)c(OC)c3)c3ccccc3n2)cc1,.,.,0%[46 µM],.,.,.
CC(=O)C1=C(O)C(=O)N(Cc2cccnc2)C1c1ccccc1Cl (centres undefined),-11,13%,5%,?,-18%,11
COc1ccc(-c2nc3scc(CCNS(=O)(=O)c4c(C)noc4C)n3n2)cc1OC,.,.,-6%[46 µM],.,.,.
N#Cc1ccc(C(=O)OCC(=O)Nc2ccc(N3CCOCC3)cc2)cc1,.,0%,-17%[46 µM],?,.,.
O=C(NCCC1=CCCCC1)C1CCN(S(=O)(=O)c2ccc(-n3cnnn3)cc2)CC1,?,-3%,?,?,-4%,13
COc1cccc(-c2[nH]nc3c2C(c2ccoc2)C(C#N)=C(N)O3)c1 (centres undefined),5,2%,8%,13µM*,28µM*,-23
O=C(O)c1ccccc1Nc1ccc([N+](=O)[O-])cc1,.,-5%,?,-8%,-26%,-87*
CCC(=O)Nc1cnc(NC(=O)c2cccc(F)c2)cc1C,2,-10%,-3%,3%,-14%,-100*
C=CCN(CC=C)C(=S)NC(=O)c1ccc(OC)cc1,.,-4%,?,15µM*,.,.
O=C(CCCOc1ccccc1)NCC1CCCO1 (centres undefined),4,-7%,13%,-3%,13µM*,-18
CC(=O)c1ccc(N2CCN(C(=O)COc3ccc(F)cc3)CC2)c(F)c1,4,0%,?,?,-11%,-4
CCCSc1nc(C)c(-c2csc(C(C#N)=C3CCCC3)n2)cc1C#N,?,-3%,?,22µM*,-29%,?
CC(=O)Nc1cc(CN2CCCCC2)c(O)c2ncccc12,.,-4%[7.66 µM],.,9%[13.5 µM],-10%,.
Cn1c(Cc2ccccc2)nnc1SCC(=O)NC1CCCCC1,1,0%,14%,6%,-14%,7
CC(=O)N1CCCc2cc(S(=O)(=O)NCCC3=CCCCC3)ccc21,-4,-2%,?,1.8µM*,-11%,-86*
COCC(=O)N1CCC2(CC1)CN(c1cccc(-c3ccccc3)c1)C2,.,0%,.,?,?,.
CS(=O)(=O)Nc1ccc(S(=O)(=O)N2CCCC2)cc1,.,-1%,17%[46 µM],?,.,.
Cc1ccc2nc(-c3ccc(Cl)cc3)cc(C(=O)OCC(=O)c3ccccc3)c2c1,-7,.,.,.,.,.
